Compounds with a hit are over-represented: about 19% of the library has one in this group of screens.
IL-1B inflam inh = inflammasome signaling inhibition, IL-1 beta readout; THP-1 LPS/ATP IL-1B secretion, AlphaLISA, 16 h; active compounds read low; activity change, % at 57.5 µM; actives 4.7% (n = 360,000); AID 743279; in the data active means activity change below about -50%; inconclusive means mostly about -30% to -49%
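THP-1 cells pretreated 1 hr with compounds (up to 57.5 uM final), then stimulated with LPS (250 ng/mL final) plus ATP (1.25 mM final); secreted IL-1B measured by AlphaLISA after 16 hr, decreased signal indicating inhibition.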
HT1080-NT tox = kills 2HG-producing HT-1080-NT fibrosarcoma cells | HT-1080-NT fibrosarcoma viability, CellTiter-Glo ATP luminescence, 48 h | Potency, µM (top dose mostly 46.1 µM), for the others: at the top dose activity, negative = less viability, hits mostly cytotoxic | actives 1.6% (n = 360,000) | AID 686970;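 further: NT is the 2HG producing partner of a matched IDH1 knockdown line; potency means the concentration at half of the fitted maximal effect; 0% = DMSO-treated cells and -100% = media-only wells without cells; nearly all actives have a fitted effect of over 55% in size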
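Compounds were tested in concentration-response format on HT-1080-NT cells for 48 hours at 37 degrees C. Cell viability came from CellTiter-Glo luminescence; curves were classified by r2, response magnitude and activity.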
uPA generation = cell surface uPA generation inhibition; Potency, µM (series often up to 38.3 µM), inactives show at the top dose activity change, negative = inhibition, actives largely listed as inhibitors; AID 540303; cell surface uPA generation assay, qHTS; actives 0.31% (n = 330,000); active means well fitted inhibition curve with a large enough effect; inconclusive means small, poorly fitted or top-dose-only effect; inactive means no such curve, though single readings can be large or run the other way; tested in mouse RAW 264.7 cells; further: potency means the concentration at half of the fitted maximal effect; nearly all actives have a fitted effect of over 55% in size
HT1080 IDH1KD tx = HT-1080 IDH1 knockdown cell toxicity (counter line) | HT-1080 IDH1 knockdown viability, ATP luminescence, 48 h | actives 2% (n = 360,000) | Potency, µM (top dose mostly 46.1 µM), without a hit: top-dose activity, negative = toxicity, actives largely listed as cytotoxic;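 further: potency means the concentration at half of the fitted maximal effect; 0% = DMSO wells and -100% = cell-free medium wells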
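Knockdown cells (IDH1KD HT-1080) received compounds 2 h after plating at 750 cells/well and were kept 48 h at 37 °C in 5% FBS RPMI. A CellTiter-Glo luminescence read gave % activity for curve fitting.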
TDP1 cell noCPT = qHTS for Inhibitors of human tyrosyl-DNA phosphodiesterase 1 (TDP1): qHTS in cells in absence of CPT | DT40 Tdp1-/- hTDP1 cells, no CPT, ATP luminescence, 48 h | Potency, µM (titrated, usually from 46.2 µM), for inactives: at the highest dose activity change, negative = growth inhibition, actives largely listed as inhibitors | actives 15% (n = 420,000) | AID 686978, 2013; further: potency means the concentration at half of the fitted maximal effect; nearly all actives have a fitted effect of over 55% in size
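Camptothecin absent (DMSO only). Human TDP1-complemented DT40 knockout cells, 400 cells/well, 37 °C for minimum 48 hr; ATP measured via CellTiter-Glo, 30 min dark incubation, luminescence.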
DT40 TDP1 CPT = growth inhibition of DT40 Tdp1-/-;hTDP1 cells with camptothecin (screen for TDP1 inhibitors). chicken DT40 Tdp1-/-;hTDP1 cells + 20 nM CPT, ATP luminescence, 48 h. Potency, µM (highest dose often 46.2 µM), for inactives: top-dose activity change, negative = growth inhibition, actives largely listed as inhibitors. actives 12% (n = 420,000). AID 686979; further: potency means the concentration at half of the fitted maximal effect; nearly all actives have a fitted effect of over 55% in size
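Chicken DT40 Tdp1-/- cells stably complemented with human TDP1 were seeded at 400 cells/well in medium containing 20 nM camptothecin, exposed to pin-transferred compounds, and grown at 37 °C for at least 48 hr. Viability was read as ATP luminescence.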
The depositor's hits bear a star; ? = inconclusive; / = no result given; [ ] = dose if it differs, or a comment. Unless noted, the call rests on the fitted dose curve; in most records, active means well fitted curve in the direction sought with a large enough effect; inconclusive means small, poorly fitted or top-dose-only effect, or another doubt; inactive means no such curve, though single readings can be large; an effect the other way counts as inactive or inconclusive. Unless noted, on the % scale 0 is the no-effect control and ±100 the full control effect.

SMILES | IL-1B inflam inh | HT1080-NT tox | uPA generation | HT1080 IDH1KD tx | TDP1 cell noCPT | DT40 TDP1 CPT
CC(=O)c1c(C)[nH]c(C(=O)OC(C)C(=O)Nc2ccc(C)c(S(=O)(=O)N3CCOCC3)c2)c1C (configuration not stated) | 40 | -8% | -13% | -15% | 29µM* | 23µM*
COC(=O)c1ccc(C2Nc3ccc(/C(C)=N/NC(=O)C(OC)c4ccccc4)cc3C3C=CCC32)cc1 (configuration not stated) | -8 | 6% | 2% | 0% | 15µM* | 13µM*
CCN(CC)c1cc(C)c2cc(NC(=O)/C=C/c3ccc(C)cc3)ccc2n1 | / | / | / | / | 5.2µM* | 5.8µM*
CC(C)c1nnc(NC(=O)c2sc3ccccc3c2Cl)s1 | 7 | -18% | -3% | 1% | -20% | -22%
Cc1cc(OCCCCNC(C)C)cc(C(C)C)c1 | -10 | -4% | 0% | -18% | ? | ?
COC(=O)c1ccc(COc2ccccc2/C=C/C(=O)c2ccc(OCC(=O)O)cc2)cc1 | -94* | ? | -2% | ? | ? | ?
Cc1ccc(C)c(N2CCN(C(=O)c3cc(S(=O)(=O)N4CCCC4)cn3C)CC2)c1 | -14 | -5% | -3% | -1% | 21µM* | 18µM*
CCCC1NC(=O)c2cccnc2-n2c1nc1cc(F)c(F)cc1c2=O (configuration not stated) | -24 | 0% | / | -7% | -1% | -17%
O=C(O)c1cccc2c1C(=O)c1cc([N+](=O)[O-])ccc1-2 | 4 | 0% | 8% | 10% | ? | ?
Cc1ccc(NC(=O)C(c2ccc(Cl)cc2Cl)N2CCCC2)cc1 (configuration not stated) | -14 | -15% | -2% | -16% | 15µM* | 23µM*
CC(=O)NNC(=O)c1[nH]c2ccc(Br)cc2c1-c1ccccc1 | 12 | ? | -4% | ? | -1% | -19%
Cc1ccc(-c2csc(N3CCC(C(N)=O)(N4CCCCC4)CC3)n2)cc1 | 29 | 6% | -4% | 7% | 21µM* | ?
O=C(Nc1ccccc1)N1CCN(c2cccc(C(F)(F)F)c2)CC1 | -50* | -2% | -5% | 0% | 12µM* | 21µM*
CCc1noc(C)c1C(=O)OC(C)C(=O)c1c(C)[nH]c2ccccc12 (configuration not stated) | -6 | -12% | 0% | -18% | ? | 16µM*
COc1ccc(CCNc2ccc(C(CC(N)=O)NC(=O)c3ccc(Br)cc3)cc2[N+](=O)[O-])cc1 (configuration not stated) | -16 | ? | -2% | 2% | 16µM* | 23µM*
CCN(CC)c1ncnc2scc(C3COc4ccccc4O3)c12 (configuration not stated) | -6 | ? | 11% | ? | ? | 16µM*
CCCCCC(=O)Nc1ccc(NC(=O)c2cc3ccccc3o2)c(OC)c1 | / | / | / | / | 4.6µM* | 6.5µM*
Cc1c(Cl)cccc1NC(=O)c1cnc2sc(N3CCOCC3)nn2c1=O | / | / | / | / | ? | -27%
CCC(C(=O)NCc1ccncc1)c1ccccc1 (configuration not stated) | 15 | -5% | 3% | 12% | -6% | 2%
CN(C)C(CNC(=O)c1cc(Br)ccc1Cl)c1ccco1 (configuration not stated) | 5 | 8% | 0% | 9% | -21% | -2%
CC1(Cc2c(Cl)cccc2Cl)C(=O)Nc2cc(-c3ccccc3Cl)ccc21 (configuration not stated) | 13 | ? | / | ? | ? | ?
CC(O)CNC(=O)C(=O)Nc1c2c(nn1-c1ccc(Cl)cc1)CSC2 (configuration not stated) | / | / | / | / | -2% | 0%
CC(=O)Nc1nonc1NC(=O)COc1ccccc1 | -9 | 4% | 0% | 9% | -2% | 17%
Cc1ccc(NC(=O)c2cccc3c2C(=O)N(C2CCCCC2)C3)c(C)c1 | -6 | -1% | 2% | -5% | ? | -9%
C=CCOc1c(CNC2CCCC2)cc(Cl)cc1OC | -72* | -13% | -5% | -30% | ? | ?
SMILES | IL-1B inflam inh | HT1080-NT tox | uPA generation | HT1080 IDH1KD tx | TDP1 cell noCPT | DT40 TDP1 CPT
Oc1ccccc1/C=N/Nc1nccnc1Cl | 111 | ? | -19% | ? | 2.9µM* | 4.6µM*
CC1(C(=O)NC2CCCCC2)CCC(=O)N1CC(F)(F)F (configuration not stated) | 6 | 23% | / | 16% | 20% | -1%
O=C(CSc1ccccc1C(=O)NCc1ccccc1)NC12CC3CC(CC(C3)C1)C2 | ? | -9% | -8% | -2% | 29µM* | ?
CCN(CC(=O)NC(C)C)Cc1nc2sc3c(c2c(=O)[nH]1)CCC3 | 34 | -1% | -3% | -8% | 4.6µM* | 3.3µM*
Cc1ccc(/C=N/N2C(=S)SC(C)(C)C2N(O)C(=O)Nc2ccc([N+](=O)[O-])cc2)cc1 (configuration not stated) | -70* | -2% | 1% | -19% | 18µM* | ?
C1CCCCCC(NCCN2CCNCC2)CCCCC1 | ? | 21µM* | 8% | 18µM* | 2.6µM* | 3.7µM*
COCCCNCCCCOc1ccccc1-c1ccccc1 | 0 | -13% | -4% | -24% | 15µM* | 21µM*
O=C(Nc1c(-c2ccc(Cl)cc2)[nH][nH]c1=O)c1ccccc1Cl | 30 | 18% | / | 7% | 9% | -1%
C=CCc1c(C)[nH]c2c(OC)cccc2c1=S | 8 | -20% | -4% | -3% | 18µM* | 13µM*
NC(=O)c1ccc(NC(=O)c2ccc(COc3ccccc3Br)cc2)cc1 | -9 | 13% | 0% | 23% | -13% | -17%
CCCC(=O)Nc1nc2ccc(NC(=O)c3ccccc3F)cc2s1 | 12 | ? | -6% | ? | 2.1µM* | 1.8µM*
